# Results as given in article PMC7862700, “An all-to-all approach to the identification of sequence-specific readers for epigenetic DNA modifications on cytosine”.
# Legend:
# Assay in all cases: DAPPL (digital affinity profiling via proximity ligation, sequencing); 10 mM Tris-HCl pH 7.5, 50 mM NaCl, 1 mM DTT, 4% glycerol, room temperature, 30 min; GST-TFs on glutathione beads, 16-mer random dsDNA library, 0.1% formaldehyde crosslink after washing; high values mean tight binding
# FEV = target: T1, FEV (Homo sapiens, UniProt Q99581 1-238); details: protein: recombinant; tags: N-terminal GST; dsDNA, one strand shown
# T1 sequence: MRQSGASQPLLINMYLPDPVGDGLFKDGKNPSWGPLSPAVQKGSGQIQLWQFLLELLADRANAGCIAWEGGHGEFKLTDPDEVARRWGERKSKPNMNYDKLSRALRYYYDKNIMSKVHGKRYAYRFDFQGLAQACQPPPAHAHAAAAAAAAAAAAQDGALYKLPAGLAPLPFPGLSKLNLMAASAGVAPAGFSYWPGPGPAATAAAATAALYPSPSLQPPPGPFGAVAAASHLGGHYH
# Outline: (§1)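 The binding signal reported is, for every hexamer, its read frequency for a factor over its read frequency for the tag-only sample. Reads came from pools of yeast-expressed, GST-fused human transcription factors on glutathione beads, barcoded with DNA and mixed with that sample, which were incubated with 200 nmole of a random double-stranded 16-mer DNA library in Tris/NaCl/DTT/glycerol buffer at room temperature for 30 min. After washing, the pools were crosslinked with 0.1% formaldehyde, proximity-ligated with BsaI/T4 ligase for 1 h at 37 °C, PCR-amplified and sequenced on an Illumina NextSeq500.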
# ETV5 = ETV5 (Homo sapiens, UniProt P41161 1-510); details: protein: recombinant; tags: N-terminal GST; dsDNA, one strand shown
# Chain of ETV5 (P41161 whole entry): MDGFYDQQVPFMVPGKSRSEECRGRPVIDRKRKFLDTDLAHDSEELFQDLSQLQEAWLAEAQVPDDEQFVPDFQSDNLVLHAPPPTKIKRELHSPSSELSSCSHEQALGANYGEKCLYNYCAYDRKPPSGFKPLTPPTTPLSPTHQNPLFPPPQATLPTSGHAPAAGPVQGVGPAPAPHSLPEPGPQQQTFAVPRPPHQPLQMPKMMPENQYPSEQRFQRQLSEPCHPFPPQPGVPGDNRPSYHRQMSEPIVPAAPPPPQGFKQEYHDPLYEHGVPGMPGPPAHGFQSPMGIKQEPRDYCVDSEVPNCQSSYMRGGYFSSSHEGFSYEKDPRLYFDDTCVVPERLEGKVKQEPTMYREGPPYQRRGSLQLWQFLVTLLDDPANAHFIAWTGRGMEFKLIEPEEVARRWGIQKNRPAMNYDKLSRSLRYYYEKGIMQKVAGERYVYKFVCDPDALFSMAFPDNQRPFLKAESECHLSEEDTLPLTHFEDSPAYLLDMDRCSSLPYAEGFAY
# Outline: as §1
# HSF1 = HSF1 (Homo sapiens, UniProt Q00613 1-529); details: protein: recombinant; tags: N-terminal GST; chain copies: 3; dsDNA, one strand shown
# Chain of HSF1 (Q00613 whole entry): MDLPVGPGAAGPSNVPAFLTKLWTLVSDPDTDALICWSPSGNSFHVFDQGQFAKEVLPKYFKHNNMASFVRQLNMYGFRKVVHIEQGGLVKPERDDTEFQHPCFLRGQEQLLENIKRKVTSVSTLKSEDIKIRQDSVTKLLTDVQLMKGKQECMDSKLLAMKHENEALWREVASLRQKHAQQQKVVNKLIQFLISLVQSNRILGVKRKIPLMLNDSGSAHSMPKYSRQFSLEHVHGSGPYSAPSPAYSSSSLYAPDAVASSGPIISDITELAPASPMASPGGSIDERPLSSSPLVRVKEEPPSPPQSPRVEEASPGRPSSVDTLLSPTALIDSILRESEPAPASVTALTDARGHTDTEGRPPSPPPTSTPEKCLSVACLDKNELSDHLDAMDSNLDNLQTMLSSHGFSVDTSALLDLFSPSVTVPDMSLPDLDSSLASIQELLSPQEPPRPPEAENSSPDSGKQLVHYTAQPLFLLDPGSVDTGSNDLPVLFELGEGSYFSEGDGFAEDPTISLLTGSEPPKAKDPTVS
# Outline: as §1
# SPIC = target: T2, SPIC (Homo sapiens, UniProt Q8N5J4 1-248); details: protein: recombinant; tags: N-terminal GST; dsDNA, one strand shown
# T2 sequence: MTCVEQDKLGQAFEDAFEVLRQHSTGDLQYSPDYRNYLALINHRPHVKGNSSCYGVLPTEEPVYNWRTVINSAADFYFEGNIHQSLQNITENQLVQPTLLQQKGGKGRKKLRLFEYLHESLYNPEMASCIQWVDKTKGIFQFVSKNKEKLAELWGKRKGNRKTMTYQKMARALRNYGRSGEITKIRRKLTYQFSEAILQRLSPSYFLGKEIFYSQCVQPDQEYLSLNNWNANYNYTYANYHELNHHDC
# Outline: as §1
# ELF4 = ELF4 (Homo sapiens, UniProt Q99607 1-663); details: protein: recombinant; tags: N-terminal GST; dsDNA, one strand shown
# Chain of ELF4 (Q99607 whole entry): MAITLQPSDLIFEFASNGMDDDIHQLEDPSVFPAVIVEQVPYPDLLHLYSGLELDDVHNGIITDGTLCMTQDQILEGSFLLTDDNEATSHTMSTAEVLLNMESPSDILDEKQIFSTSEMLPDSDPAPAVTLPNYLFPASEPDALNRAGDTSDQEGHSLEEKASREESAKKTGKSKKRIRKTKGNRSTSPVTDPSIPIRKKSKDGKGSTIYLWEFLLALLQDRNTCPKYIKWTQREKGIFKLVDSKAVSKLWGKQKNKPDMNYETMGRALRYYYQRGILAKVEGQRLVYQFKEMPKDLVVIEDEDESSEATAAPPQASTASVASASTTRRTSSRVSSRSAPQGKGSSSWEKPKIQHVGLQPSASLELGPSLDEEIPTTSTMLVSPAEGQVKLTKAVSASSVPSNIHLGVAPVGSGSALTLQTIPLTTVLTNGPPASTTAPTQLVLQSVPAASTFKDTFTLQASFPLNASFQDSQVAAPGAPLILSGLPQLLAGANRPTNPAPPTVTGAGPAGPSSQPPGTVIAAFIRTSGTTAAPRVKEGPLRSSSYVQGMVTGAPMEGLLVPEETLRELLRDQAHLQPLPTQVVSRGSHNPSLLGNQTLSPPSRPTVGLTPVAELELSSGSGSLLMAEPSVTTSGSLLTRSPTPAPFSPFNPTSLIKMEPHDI
# Outline: as §1
# ELK4 = target: T3, ELK4 (Homo sapiens, UniProt P28324-2 1-405); details: protein: recombinant; tags: N-terminal GST; dsDNA, one strand shown
# T3 sequence: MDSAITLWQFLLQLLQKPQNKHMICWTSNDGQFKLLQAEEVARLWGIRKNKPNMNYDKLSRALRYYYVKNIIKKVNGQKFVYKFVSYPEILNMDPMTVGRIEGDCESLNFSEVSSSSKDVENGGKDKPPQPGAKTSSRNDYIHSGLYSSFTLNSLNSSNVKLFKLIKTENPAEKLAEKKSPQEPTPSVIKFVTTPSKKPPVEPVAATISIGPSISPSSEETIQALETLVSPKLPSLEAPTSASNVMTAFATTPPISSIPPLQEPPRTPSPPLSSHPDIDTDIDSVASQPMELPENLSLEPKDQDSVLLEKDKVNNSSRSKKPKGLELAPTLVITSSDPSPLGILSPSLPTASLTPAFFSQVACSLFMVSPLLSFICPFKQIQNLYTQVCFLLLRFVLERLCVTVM
# Outline: as §1
# ETV2 = target: T4, ETV2 (Homo sapiens, UniProt O00321 1-342); details: protein: recombinant; tags: N-terminal GST; dsDNA, one strand shown
# T4 sequence: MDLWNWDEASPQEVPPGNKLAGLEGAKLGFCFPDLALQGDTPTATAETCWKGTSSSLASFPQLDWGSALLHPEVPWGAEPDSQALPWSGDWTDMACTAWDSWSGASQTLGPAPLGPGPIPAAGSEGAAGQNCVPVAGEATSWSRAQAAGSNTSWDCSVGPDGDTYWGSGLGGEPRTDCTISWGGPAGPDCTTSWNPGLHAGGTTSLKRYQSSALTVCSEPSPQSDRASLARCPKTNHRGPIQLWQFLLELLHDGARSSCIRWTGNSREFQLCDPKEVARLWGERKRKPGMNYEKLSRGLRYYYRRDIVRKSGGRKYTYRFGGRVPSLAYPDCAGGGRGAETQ
# Outline: as §1
# ELF3 = target: T5, ELF3 (Homo sapiens, UniProt P78545 1-371); details: protein: recombinant; tags: N-terminal GST; dsDNA, one strand shown
# T5 sequence: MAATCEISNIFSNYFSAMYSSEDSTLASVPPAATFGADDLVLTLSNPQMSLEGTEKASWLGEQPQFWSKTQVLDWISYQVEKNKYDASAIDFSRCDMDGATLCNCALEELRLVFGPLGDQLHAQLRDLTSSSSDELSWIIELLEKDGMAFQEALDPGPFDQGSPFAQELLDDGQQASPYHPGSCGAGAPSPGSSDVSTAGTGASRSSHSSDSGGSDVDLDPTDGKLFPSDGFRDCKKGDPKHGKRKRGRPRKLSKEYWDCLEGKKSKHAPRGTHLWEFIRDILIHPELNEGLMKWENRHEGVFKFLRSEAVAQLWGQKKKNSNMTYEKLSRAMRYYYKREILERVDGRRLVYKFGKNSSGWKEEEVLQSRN
# Outline: as §1
# CRX = CRX (Homo sapiens, UniProt O43186 1-299); details: protein: recombinant; tags: N-terminal GST; dsDNA, one strand shown
# Chain of CRX (O43186 whole entry): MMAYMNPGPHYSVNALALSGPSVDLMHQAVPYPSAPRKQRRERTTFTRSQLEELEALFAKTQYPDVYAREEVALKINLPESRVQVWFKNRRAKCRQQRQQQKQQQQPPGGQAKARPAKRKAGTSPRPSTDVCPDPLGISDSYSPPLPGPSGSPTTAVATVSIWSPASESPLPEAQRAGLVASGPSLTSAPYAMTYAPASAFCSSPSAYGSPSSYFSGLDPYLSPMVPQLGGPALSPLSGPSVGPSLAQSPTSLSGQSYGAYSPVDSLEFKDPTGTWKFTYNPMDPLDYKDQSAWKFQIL
# Outline: as §1
# ETV1 = ETV1 (Homo sapiens, UniProt P50549 1-477); details: protein: recombinant; tags: N-terminal GST; dsDNA, one strand shown
# Chain of ETV1 (P50549 whole entry): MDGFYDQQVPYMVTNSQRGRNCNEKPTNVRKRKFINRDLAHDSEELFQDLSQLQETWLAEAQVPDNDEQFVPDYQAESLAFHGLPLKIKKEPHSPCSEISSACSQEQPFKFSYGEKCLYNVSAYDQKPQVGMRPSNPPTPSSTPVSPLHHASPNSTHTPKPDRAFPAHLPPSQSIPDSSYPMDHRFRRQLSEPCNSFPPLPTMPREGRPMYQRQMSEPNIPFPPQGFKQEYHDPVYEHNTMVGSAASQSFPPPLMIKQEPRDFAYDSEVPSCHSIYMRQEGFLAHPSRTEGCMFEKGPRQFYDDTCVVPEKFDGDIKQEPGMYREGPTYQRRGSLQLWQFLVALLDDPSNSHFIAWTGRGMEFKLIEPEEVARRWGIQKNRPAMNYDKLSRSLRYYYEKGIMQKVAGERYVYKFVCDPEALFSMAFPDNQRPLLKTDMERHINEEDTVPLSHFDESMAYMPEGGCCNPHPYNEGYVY
# Outline: as §1
# ERF = target: T6, ERF (Homo sapiens, UniProt P50548 1-548); details: protein: recombinant; tags: N-terminal GST; dsDNA, one strand shown
# T6 sequence: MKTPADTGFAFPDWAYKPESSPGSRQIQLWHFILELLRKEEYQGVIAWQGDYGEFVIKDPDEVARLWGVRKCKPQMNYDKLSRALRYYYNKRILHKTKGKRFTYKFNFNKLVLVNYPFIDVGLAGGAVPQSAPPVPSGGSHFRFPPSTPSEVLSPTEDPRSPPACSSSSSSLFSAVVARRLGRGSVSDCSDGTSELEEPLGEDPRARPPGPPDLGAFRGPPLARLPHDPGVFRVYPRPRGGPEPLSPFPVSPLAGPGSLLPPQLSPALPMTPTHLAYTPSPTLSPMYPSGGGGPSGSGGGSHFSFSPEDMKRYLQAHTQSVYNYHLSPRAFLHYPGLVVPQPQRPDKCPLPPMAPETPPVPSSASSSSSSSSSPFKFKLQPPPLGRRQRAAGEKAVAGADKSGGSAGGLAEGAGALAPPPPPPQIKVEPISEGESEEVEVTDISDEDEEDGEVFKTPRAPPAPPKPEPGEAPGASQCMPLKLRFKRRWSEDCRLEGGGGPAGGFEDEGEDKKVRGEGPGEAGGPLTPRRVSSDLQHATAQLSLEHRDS
# Outline: as §1
# ETV3L = target: T7, ETV3L (Homo sapiens, UniProt Q6ZN32 1-361); details: protein: recombinant; tags: N-terminal GST; dsDNA, one strand shown
# T7 sequence: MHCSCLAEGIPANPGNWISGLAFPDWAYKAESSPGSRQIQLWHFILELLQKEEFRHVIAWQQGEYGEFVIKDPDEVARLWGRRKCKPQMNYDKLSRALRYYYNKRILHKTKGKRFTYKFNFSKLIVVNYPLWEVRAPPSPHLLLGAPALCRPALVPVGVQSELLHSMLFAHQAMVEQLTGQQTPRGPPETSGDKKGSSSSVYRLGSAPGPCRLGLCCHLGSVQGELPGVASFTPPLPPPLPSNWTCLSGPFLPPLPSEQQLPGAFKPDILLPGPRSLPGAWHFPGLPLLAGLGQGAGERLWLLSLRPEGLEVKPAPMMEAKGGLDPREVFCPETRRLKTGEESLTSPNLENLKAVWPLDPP
# Outline: as §1
# ETS2 = target: T8, ETS2 (Homo sapiens, UniProt P15036 1-469); details: protein: recombinant; tags: N-terminal GST; dsDNA, one strand shown
# T8 sequence: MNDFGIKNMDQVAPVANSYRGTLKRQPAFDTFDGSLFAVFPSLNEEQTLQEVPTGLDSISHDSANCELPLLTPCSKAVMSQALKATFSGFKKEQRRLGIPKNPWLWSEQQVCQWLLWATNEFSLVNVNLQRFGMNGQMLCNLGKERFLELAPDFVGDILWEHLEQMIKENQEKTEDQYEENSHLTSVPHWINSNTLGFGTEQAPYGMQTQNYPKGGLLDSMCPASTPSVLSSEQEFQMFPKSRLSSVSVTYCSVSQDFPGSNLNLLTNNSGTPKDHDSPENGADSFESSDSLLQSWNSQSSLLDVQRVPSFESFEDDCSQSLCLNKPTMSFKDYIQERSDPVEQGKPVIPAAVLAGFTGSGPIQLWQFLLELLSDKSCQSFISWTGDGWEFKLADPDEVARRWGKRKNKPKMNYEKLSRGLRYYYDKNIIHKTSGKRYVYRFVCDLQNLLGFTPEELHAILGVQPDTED
# Outline: as §1
# SPDEF = target: T9, SPDEF (Homo sapiens, UniProt O95238 1-335); details: protein: recombinant; tags: N-terminal GST; dsDNA, one strand shown
# T9 sequence: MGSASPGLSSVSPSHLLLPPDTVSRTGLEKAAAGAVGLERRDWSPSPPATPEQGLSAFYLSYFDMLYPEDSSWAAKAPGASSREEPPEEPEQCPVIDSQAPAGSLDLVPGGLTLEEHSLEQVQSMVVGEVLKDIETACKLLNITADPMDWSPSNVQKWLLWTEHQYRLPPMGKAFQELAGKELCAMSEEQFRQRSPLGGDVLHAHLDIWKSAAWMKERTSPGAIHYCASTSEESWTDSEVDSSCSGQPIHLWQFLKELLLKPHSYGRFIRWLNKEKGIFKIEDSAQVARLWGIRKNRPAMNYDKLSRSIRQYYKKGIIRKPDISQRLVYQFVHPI
# Outline: as §1
# ETV7 = target: T10, ETV7 (Homo sapiens, UniProt Q9Y603 1-341); details: protein: recombinant; tags: N-terminal GST; dsDNA, one strand shown
# T10 sequence: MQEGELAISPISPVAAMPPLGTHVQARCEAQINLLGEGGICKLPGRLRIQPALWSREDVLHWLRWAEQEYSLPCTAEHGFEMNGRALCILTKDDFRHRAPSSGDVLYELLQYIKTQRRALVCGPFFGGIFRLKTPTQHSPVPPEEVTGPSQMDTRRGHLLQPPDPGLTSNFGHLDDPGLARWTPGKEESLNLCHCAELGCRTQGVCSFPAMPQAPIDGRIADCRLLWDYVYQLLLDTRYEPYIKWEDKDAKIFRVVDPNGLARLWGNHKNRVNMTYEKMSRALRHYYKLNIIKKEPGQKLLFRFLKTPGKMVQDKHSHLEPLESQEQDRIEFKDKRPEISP
# Outline: as §1
# ELF5 = target: T11, ELF5 (Homo sapiens, UniProt Q9UKW6-2 1-255); details: protein: recombinant; tags: N-terminal GST; dsDNA, one strand shown
# T11 sequence: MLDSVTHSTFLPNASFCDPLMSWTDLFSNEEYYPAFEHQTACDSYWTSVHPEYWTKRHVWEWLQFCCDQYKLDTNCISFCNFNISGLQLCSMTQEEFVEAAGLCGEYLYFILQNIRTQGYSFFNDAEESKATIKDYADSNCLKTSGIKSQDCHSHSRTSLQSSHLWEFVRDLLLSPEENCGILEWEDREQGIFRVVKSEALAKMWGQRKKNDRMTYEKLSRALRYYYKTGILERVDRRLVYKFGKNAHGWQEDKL
# Outline: as §1
# ETV3 = target: T12, ETV3 (Homo sapiens, UniProt P41162-2 1-143); details: protein: recombinant; tags: N-terminal GST; dsDNA, one strand shown
# T12 sequence: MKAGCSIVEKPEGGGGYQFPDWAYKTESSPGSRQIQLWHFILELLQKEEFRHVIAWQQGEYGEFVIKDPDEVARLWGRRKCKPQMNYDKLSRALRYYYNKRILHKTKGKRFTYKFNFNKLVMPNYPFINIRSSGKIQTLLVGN
# Outline: as §1
# ETV6 = ETV6 (Homo sapiens, UniProt P41212 1-452); details: protein: recombinant; tags: N-terminal GST; dsDNA, one strand shown
# Chain of ETV6 (P41212 whole entry): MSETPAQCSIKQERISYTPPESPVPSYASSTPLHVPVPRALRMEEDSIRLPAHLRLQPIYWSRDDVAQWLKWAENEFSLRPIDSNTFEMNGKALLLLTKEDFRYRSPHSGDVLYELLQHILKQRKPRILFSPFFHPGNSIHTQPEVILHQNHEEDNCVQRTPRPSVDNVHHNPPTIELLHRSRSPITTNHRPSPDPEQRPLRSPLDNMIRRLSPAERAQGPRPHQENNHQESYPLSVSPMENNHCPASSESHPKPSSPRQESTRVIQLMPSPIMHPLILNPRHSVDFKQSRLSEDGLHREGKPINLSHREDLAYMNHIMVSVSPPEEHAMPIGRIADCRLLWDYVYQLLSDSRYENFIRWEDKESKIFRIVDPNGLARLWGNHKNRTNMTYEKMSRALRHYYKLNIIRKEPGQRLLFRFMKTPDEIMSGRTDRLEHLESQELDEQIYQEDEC
# Outline: as §1
sequence,measurement,setting,value
TCCCCT,binding signal,FEV,"1.71 fold enrichment (6-mer frequency, TF over GST control)"
same,binding signal,ETV5,"1.72 fold enrichment (6-mer frequency, TF over GST control)"
same,binding signal,HSF1,"1.56 fold enrichment (6-mer frequency, TF over GST control)"
same,binding signal,SPIC,"1.88 fold enrichment (6-mer frequency, TF over GST control)"
same,binding signal,ELF4,"1.83 fold enrichment (6-mer frequency, TF over GST control)"
same,binding signal,ELK4,"1.55 fold enrichment (6-mer frequency, TF over GST control)"
same,binding signal,ETV2,"1.57 fold enrichment (6-mer frequency, TF over GST control)"
same,binding signal,ELF3,"1.78 fold enrichment (6-mer frequency, TF over GST control)"
same,binding signal,CRX,"1.92 fold enrichment (6-mer frequency, TF over GST control)"
same,binding signal,ETV1,"1.75 fold enrichment (6-mer frequency, TF over GST control)"
same,binding signal,ERF,"1.69 fold enrichment (6-mer frequency, TF over GST control)"
same,binding signal,ETV3L,"1.64 fold enrichment (6-mer frequency, TF over GST control)"
same,binding signal,ETS2,"1.69 fold enrichment (6-mer frequency, TF over GST control)"
same,binding signal,SPDEF,"1.54 fold enrichment (6-mer frequency, TF over GST control)"
same,binding signal,ETV7,"1.58 fold enrichment (6-mer frequency, TF over GST control)"
same,binding signal,ELF5,"1.76 fold enrichment (6-mer frequency, TF over GST control)"
same,binding signal,ETV3,"1.54 fold enrichment (6-mer frequency, TF over GST control)"
same,binding signal,ETV6,"1.65 fold enrichment (6-mer frequency, TF over GST control)"
